Activity calls are given as the source filed them. How the calls were made is not given here.

The subject of the test is Botulinum neurotoxin type F light chain protease (Clostridium botulinum). In words: Clostridium botulinum type F light chain protease inhibitors, microsphere substrate cleavage, validation (AID 588459). Particulars: multiplex microsphere protease substrate cleavage assay, flow cytometry; at 10 µM; hits give high values. On the technique in general: A flow cytometer gives signals particle by particle.
Usually inhibition stands for the relative decrease from the control value, in per cent. Take `CC(=O)c1c(C)[nH]c(C(=O)OCc2ccccc2)c1C`: the inhibition was 2.9% (inactive).
With `C=C1C2(C(=O)Nc3ccc(SC(F)F)cc3)CCC(C2)C1(C)C` (configuration not stated) the figure was -1.3% (inactive); with `CCNC(=O)c1c(N)sc2c1CCCCC2`, 0.9% (inactive); with `C(=C\c1ccc2ccccc2n1)/c1ccccc1`, 1.3% (inactive).
With `CC12CN3CC(C)(CN(C1)C3c1ccc([N+](=O)[O-])o1)C2` (configuration not stated), the inhibition was -3.2% (inactive).
Then `O=C(CN1C(=O)/C(=C/c2cccc(Br)c2)SC1=S)Nc1cccnc1`, with 1.8% (inactive); and `COc1cc2c(cc1O)CCN(C(=O)c1ccco1)C2C` (configuration not stated), with 4.3% (inactive).
With `CC(CCc1ccccc1)NCC(O)c1ccc(O)c(C(N)=O)c1` (configuration not stated) the figure was -1% (inactive); with `COc1c(C=O)c(CCN(C)C(=O)c2ccc(F)cc2)cc2c1OCO2`, 3% (inactive); with `O=c1ccc2c(o1)/C(=C/C=C(Cl)Cl)CCC2`, -0.9% (inactive).
In the case of `CCOC(=O)c1c(C)oc2cc(Br)c(OC(C)C(=O)OCC)cc12` (configuration not stated), the inhibition was -0.6% (inactive).
With `CCC(=O)Oc1ccc(C(=O)Nc2ccc([N+](=O)[O-])cc2)cc1` the figure was 2.3% (inactive).
With `CC(C)CC(=O)OC1C(N2CCOCC2)c2c(ccc(/C=C/C(=O)N3CCOCC3)c2O)OC1(C)C` (configuration not stated), the inhibition was 0.5% (inactive).
Then `C/C=C/c1ccc(OCCCCN2CC(C)CC(C)C2)c(OC)c1` (configuration not stated), with 3.1% (inactive); and `CC(C)OC(=O)CC1C(=O)NCCN1C(=S)NC(=O)c1cccs1` (configuration not stated), with 0.8% (inactive); and `COc1ccc(/C=C\c2nc(=O)c3ccccc3o2)cc1`, with -0.6% (inactive).
With `Cc1ccccc1OCC(O)CN1CCN(C)CC1` (configuration not stated) the figure was 1% (inactive).

Values taken from PubChem BioAssay.
